Assay results reported in PubChem BioAssay (NCATS).
Values joined by “and” are separate entries in the source; they are usually repeats but may differ in a detail not shown here. Equal values may be shown once. Results filed as inconclusive are left out. Active and inactive are the calls of the source. Unless noted, the call rests on the fitted dose curve; in most records, active means well fitted curve in the direction sought with a large enough effect; inconclusive means small, poorly fitted or top-dose-only effect, or another doubt; inactive means no such curve, though single readings can be large; an effect the other way counts as inactive or inconclusive.

Assays:
[1] = Cell Viability - BJ (AID 421; calls by dose curve;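 further: potency means the concentration at half of the fitted maximal effect; cells exposed to compound for 40 hours at 37 °C before readout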); details: BJ fibroblast viability, qHTS
How it was run: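 Cytotoxicity in human BJ foreskin fibroblasts is scored as loss of cellular ATP after a 40-hour exposure, measured by luciferase luminescence. Controls are DMSO and 100 uM tamoxifen.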

[2] = Cellular Toxicity (caspase-3) HepG2 (AID 654); details: HepG2 caspase-3 activation, luminescence, 0% = DMSO only, 100% = tamoxifen; series mostly up to 92.2 µM;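 further: cells exposed to compound for 16 hours before reading; 0% = DMSO alone and 100% = caspase signal from 100 µM tamoxifen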
How it was run: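 qHTS, HepG2, 1500 cells/well, complete medium; cpd 16 h 37 °C; Caspase-Glo 3/7, 20 min RT; lum. Norm: DMSO vs 100 uM tamoxifen; AC50 Hill fit.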

[3] = Cellular Toxicity (caspase-3) BJ (AID 658); details: BJ fibroblasts, luminescence, normalized: DMSO 0%, staurosporine 100%; series mostly up to 91.7 µM;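 further: cells exposed to compound for 16 hours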
How it was run: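 Readout: Caspase-Glo 3/7 luminescence increase in BJ cells after 16 hr treatment at 37 °C. Staurosporine and tamoxifen served as positive controls; AC50 values came from Hill modelling of data normalized to DMSO and 10 uM staurosporine.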

[4] = Cellular Toxicity (caspase-3) MRC-5 (AID 659); details: MRC-5 cells, luminescence, normalized: DMSO 0%, 10 µM staurosporine 100%; series mostly up to 91.7 µM
How it was run: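 Concentration-dependent caspase 3/7 activation is measured in human normal lung fibroblasts (MRC-5) following 16-hour treatment. AC50 values come from standard Hill-equation modeling of luminescence normalized to DMSO and 10 uM staurosporine.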

[5] = Cellular Toxicity (caspase-3) Hek293 (AID 664); details: HEK293 caspase-3 activation, DMSO = 0%, 100 µM tamoxifen = 100%; at 92.2 µM (top of the series);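 further: cells exposed to compound for 16 h at 37 °C before readout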
How it was run: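 Activation of caspase-3/7 is measured as increased luminescence from cleaved peptide-aminoluciferin substrate in HEK293 cells treated 16 hours at 37 °C. AC50 values come from Hill-equation fits of concentration-response data.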

[6] = Cellular Toxicity (caspase-3) N2a (AID 665); details: N2a cells, luminescence, normalized: DMSO 0%, 10 µM staurosporine 100%; series mostly up to 92.2 µM;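 further: compound exposure lasted 16 h at 37 °C before readout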
How it was run: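 Plated mouse neuroblastoma N2a cells received titrated compounds for 16 h in complete medium. Caspase activity was then detected with a peptide-aminoluciferin luminescent reagent.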

[7] = Cellular Toxicity (caspase-3) NIH 3T3 (AID 666); details: NIH 3T3 caspase-3 activation, apoptosis/toxicity; series mostly up to 92.2 µM;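 further: caspase signal read after 16 h compound exposure; 0% = DMSO basal and 100% = 100 µM tamoxifen stimulation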
How it was run: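 Concentration-response qHTS in NIH 3T3 mouse fibroblasts scores caspase-3/7 activation as rising luminescence after 16 hr compound exposure. Signals are scaled between DMSO-only and 100 uM tamoxifen.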

[8] = Cell Viability - LYMP2-001 (AID 921); details: LYMP2-001 lymphoblastoid cell viability; series mostly up to 92.2 µM;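 further: 0% = DMSO only and full inhibition = tetraoctylammonium bromide control wells; nearly all actives have a fitted effect of over 70% in size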
How it was run: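 Cellular ATP loss read by luciferase luminescence after 24 h compound exposure at 37 C in complete medium. LYMP2-001 lymphoblastoid cells, 2500/well; qHTS concentration-response data fitted with Hill equation for AC50.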

[9] = MultiTox-Fluor Cytotoxicity Assay - LYMP1-001 - Dead Cells (AID 946); details: LYMP1-001 lymphoblastoid cells, dead-cell protease fluorescence; series mostly up to 92.2 µM
How it was run: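 Seed 2500 LYMP1-001 cells/well, incubate 5 hr at 37 C; add compound, 16 hr at 37 C; add MultiTox-Fluor reagent, 60 min RT; read dead-cell fluorescence Ex/Em=485/520. Normalize to DMSO and 15 uM tetraoctylammonium bromide.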

[10] = MultiTox-Fluor Cytotoxicity Assay - LYMP1-002 - Live Cells (AID 955); details: LYMP1-002 lymphoblastoid live-cell protease fluorescence viability; series mostly up to 46.1 µM;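 further: cells exposed to compound for 16 hours; on the % scale 0 is the no-effect control and ±100 the full control effect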
How it was run: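 Cytotoxicity in the human lymphoblastoid line LYMP1-002 is measured as loss of live-cell protease activity after 16 h treatment in complete culture medium. AC50 is derived from Hill-equation fits of qHTS concentration-response data.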

[11] = MultiTox-Fluor Cytotoxicity Assay - LYMP1-003 - Dead Cells (AID 961); details: LYMP1-003 lymphoblastoid cells, dead-cell protease fluorescence; series mostly up to 92.2 µM; further: nearly all actives have a fitted effect of over 70% in size
How it was run: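 LYMP1-003 lymphoblastoid, 2500 cells/well, 5 hr settle then 16 hr cpd at 37 C; MultiTox-Fluor reagent 60 min RT; Ex/Em 485/520 dead-cell signal; norm. DMSO = 0%, 15 uM tetraoctylammonium bromide = 100%; Hill AC50.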

[12] = MultiTox-Fluor Cytotoxicity Assay - LYMP1-003 - Live Cells (AID 962); details: LYMP1-003 lymphoblastoid cells, MultiTox-Fluor live-cell protease fluorescence; series mostly up to 92.2 µM;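 further: cells exposed to compound for 16 hours at 37 °C; 0% = DMSO only and full loss = 92 µM tetraoctylammonium bromide; cytotoxic hits lower the live-cell protease signal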
How it was run: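 Cells plated at 2500 per well and incubated 5 hr; compounds added and incubated 16 hr at 37 C; MultiTox-Fluor reagent added for 60 min at room temperature; fluorescence of liberated AFC measured at 405/510 nm.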

[13] = Cell Viability - LYMP2-021 (AID 974); details: LYMP2-021 lymphoblastoid cells viability; series mostly up to 92.2 µM;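 further: compound exposure lasts 24 hours at 37 °C; on the % scale 0 is the no-effect control and ±100 the full control effect; nearly all actives have a fitted effect of over 55% in size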
How it was run: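 Concentration-response cytotoxicity in a human lymphoblastoid line: 24 hr treatment at 37 C in complete culture medium, tetraoctylammonium bromide as positive control, luminescent ATP quantitation as viability measure.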

[14] = Cell Viability - LYMP2-025 (AID 976); details: LYMP2-025 lymphoblastoid cell viability; series mostly up to 92.2 µM;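 further: plate controls were DMSO only for no effect and tetraoctylammonium bromide control for full effect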
How it was run: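 In qHTS format, LYMP2-025 lymphoblastoid cells in complete culture medium received compound for 24 hr; ATP-based CellTiter-Glo signal gave viability, with AC50 derived by Hill equation.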

[15] = Cell Viability - LYMP2-006 (AID 978); details: LYMP2-006 lymphoblastoid cell viability, qHTS; series mostly up to 92.2 µM; further: on the % scale 0 is the no-effect control and ±100 the full control effect; nearly all actives have a fitted effect of over 60% in size
How it was run: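 Potency values are Hill-fit AC50s for decreases in intracellular ATP (CellTiter-Glo luminescence). LYMP2-006 lymphoblastoid cells, 2500 per well, were exposed to compound in complete culture medium for 24 hr at 37 C.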

[16] = Cell Viability - LYMP1-002 - Assay at 24 hr (AID 993); details: LYMP1-002 lymphoblastoid cells viability; series mostly up to 92.2 µM; further: on the % scale 0 is the no-effect control and ±100 the full control effect
How it was run: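 qHTS, LYMP1-002 lymphoblastoid, 24 h cpd, 37 C, CellTiter-Glo ATP luminescence; AC50 via Hill eq.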

[17] = Cell Viability - LYMP1-002 - Assay at 40 hr (AID 994); details: LYMP1-002 lymphoblastoid cell viability; series mostly up to 92.2 µM;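 further: 0% = DMSO only and full inhibition = 92 µM tetraoctylammonium bromide; nearly all actives have a fitted effect of over 60% in size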
How it was run: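 Viability in the human lymphoblastoid line was measured as intracellular ATP via CellTiter-Glo after 40 hr compound exposure. Tetraoctylammonium bromide served as positive control.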

[18] = qHTS Assay for Identification of Small Molecule Inducers of Hypoxia Response (AID 2120; active means well fitted curve in the direction sought with a large enough effect in the signal ratio, with a control signal flat, not every such curve was filed as active; the % refers to the signal ratio; further: 0% is about no effect); details: hypoxia response reporter cells, beta-lactamase ratio readout; series mostly up to 104 µM
How it was run: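 Induction of beta-lactamase reporter activity was measured in CellSensor HRE-bla ME-180 cells after 17 h compound treatment at 37 degrees C, using CCF4 substrate and the 460nm/530nm emission ratio to derive AC50 values.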

[19] = biological target: Peroxisome proliferator-activated receptor alpha (Homo sapiens) (UniProt Q07869); experiment: qHTS assay for small molecule agonists of the peroxisome proliferator-activated receptor alpha (PPARalpha) signaling pathway (AID 651778); details: PathHunter PPARalpha complementation, chemiluminescence, 6 h; active compounds read high; further: % of control where 0% means no effect
How it was run: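 Chemiluminescence from complemented enzyme reported PPARalpha activation in cells after 6 hr of compound treatment at 37 C. The detection reagent was incubated for 60 min at room temperature, and compounds were scored as agonists.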

[20] = qHTS assay for cell viability of the p53RE-bla HCT-116 cell line (AID 743292); details: p53RE-bla HCT-116 viability, ATP luminescence, 16 h; series mostly up to 95 µM; further: on the % scale 0 is the no-effect control and ±100 the full control effect; nearly all actives have a fitted effect of over 55% in size
How it was run: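 Intracellular ATP of p53RE-bla HCT-116 cells measured by luciferase luminescence following 16 h compound incubation at 37 C; DMSO-only wells served as vehicle controls.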

Sequence of Peroxisome proliferator-activated receptor alpha (Homo sapiens) (Q07869 whole entry, looked up): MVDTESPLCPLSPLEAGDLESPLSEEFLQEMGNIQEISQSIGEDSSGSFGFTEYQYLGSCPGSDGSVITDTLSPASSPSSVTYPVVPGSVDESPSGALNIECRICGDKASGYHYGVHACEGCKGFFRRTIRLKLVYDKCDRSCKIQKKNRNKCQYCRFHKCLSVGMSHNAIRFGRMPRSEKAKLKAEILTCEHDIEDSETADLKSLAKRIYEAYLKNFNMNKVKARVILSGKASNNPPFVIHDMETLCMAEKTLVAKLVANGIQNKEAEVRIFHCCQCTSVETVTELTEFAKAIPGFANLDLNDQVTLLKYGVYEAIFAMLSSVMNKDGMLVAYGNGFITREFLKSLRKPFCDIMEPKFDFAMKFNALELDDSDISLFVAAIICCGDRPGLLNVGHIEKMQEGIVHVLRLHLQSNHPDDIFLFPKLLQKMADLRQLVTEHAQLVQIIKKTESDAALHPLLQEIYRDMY

CC(=O)CCC(C)=O
inactive: Potency [1] > 92 µM | outcome [2] | outcome [3] | outcome [4] | caspase-3 activation [5] 0.261% | outcome [6] | Potency [7] | Potency [8] | outcome [9] | outcome [10] | Potency [11] | outcome [12] | Potency [13] | Potency [14] | Potency [15] | Potency [16] | Potency [17] | Potency [18] | max response [19] -3.42% | Potency [20]

Cc1ccc2c(c1N)C(=O)c1ccccc1C2=O
inactive: Potency [1] > 92 µM | outcome [2] | outcome [3] | outcome [4] | caspase-3 activation [5] -8.32% | outcome [6] | Potency [8] | outcome [9] | outcome [10] | Potency [11] | outcome [12] | Potency [13] | Potency [14] | Potency [15] | Potency [16] | Potency [17] | Potency [18] | max response [19] -8.43% and -4.54% | Potency [20]

N#CC(Br)Br
inactive: Potency [1] > 92 µM | outcome [2] | outcome [3] | outcome [4] | caspase-3 activation [5] 5.88% | outcome [6] | Potency [7] | Potency [8] | outcome [9] | outcome [10] | Potency [11] | outcome [12] | Potency [14] | Potency [16] | Potency [17] | Potency [18] | max response [19] -1.13% | Potency [20]

CC(C)(COCC1CO1)COCC1CO1 (configuration not stated)
inactive: Potency [1] > 92 µM | outcome [2] | outcome [3] | outcome [4] | caspase-3 activation [5] 0.0543% | outcome [6] | Potency [7] | Potency [8] | outcome [9] | outcome [10] | Potency [11] | outcome [12] | Potency [13] | Potency [14] | Potency [15] | Potency [16] | Potency [17] | Potency [18] | max response [19] -0.497% | Potency [20]

COc1c(C(C)(C)C)cc([N+](=O)[O-])c(C)c1[N+](=O)[O-]
inactive: Potency [1] > 92 µM | outcome [2] | outcome [3] | outcome [4] | caspase-3 activation [5] 1.65% | outcome [6] | Potency [7] | Potency [8] | outcome [9] | outcome [10] | Potency [11] | outcome [12] | Potency [13] | Potency [14] | Potency [15] | Potency [16] | Potency [17] | Potency [18] | max response [19] 1.79% | Potency [20]
